According to the supplement of paper PMC11732987, “Enantioselective OTUD7B fragment discovery through chemoproteomics screening and high-throughput optimisation” (Communications Chemistry, 2025):

Columns and labels:
Test in all cases: log2 ratio of Biotin-Ahx-Ub-VS probe labelling (fragment/DMSO); higher = less target engagement (more negative = stronger competition), active = hit call of the paper (q ≤ 0.05, log2 ratio ≤ -1)
Settings in all cases: compound concentration: 200 uM; treatment time: 3 h
[1] = target: T1, OTUD6B (UniProt Q8N6M0)
T1 sequence (whole entry): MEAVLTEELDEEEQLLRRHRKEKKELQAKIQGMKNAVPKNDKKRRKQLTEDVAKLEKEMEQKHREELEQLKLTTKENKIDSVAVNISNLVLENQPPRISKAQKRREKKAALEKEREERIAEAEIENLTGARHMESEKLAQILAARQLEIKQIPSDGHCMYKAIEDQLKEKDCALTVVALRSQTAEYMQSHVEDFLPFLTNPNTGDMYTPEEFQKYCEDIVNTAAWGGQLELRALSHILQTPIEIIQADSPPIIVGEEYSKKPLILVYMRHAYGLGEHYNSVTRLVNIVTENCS
In short: (§1)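 Average log2 ratios of fragment over vehicle were obtained by unpaired t-test from global-median-normalised Spectronaut label-free quantities. Proteins with ≥2 unique peptides were included. HEK293T lysate (495 µg per sample) was treated in triplicate with fragment at 200 µM or vehicle for 3 h, then with Biotin-Ahx-Ub-VS at 0.5 µM final for 1 h, and labelled DUBs were NeutrAvidin-enriched and run by diaPASEF LC-MS/MS.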

[2] = target: T2, OTUD7B (UniProt Q6GQQ9)
T2 sequence (whole entry): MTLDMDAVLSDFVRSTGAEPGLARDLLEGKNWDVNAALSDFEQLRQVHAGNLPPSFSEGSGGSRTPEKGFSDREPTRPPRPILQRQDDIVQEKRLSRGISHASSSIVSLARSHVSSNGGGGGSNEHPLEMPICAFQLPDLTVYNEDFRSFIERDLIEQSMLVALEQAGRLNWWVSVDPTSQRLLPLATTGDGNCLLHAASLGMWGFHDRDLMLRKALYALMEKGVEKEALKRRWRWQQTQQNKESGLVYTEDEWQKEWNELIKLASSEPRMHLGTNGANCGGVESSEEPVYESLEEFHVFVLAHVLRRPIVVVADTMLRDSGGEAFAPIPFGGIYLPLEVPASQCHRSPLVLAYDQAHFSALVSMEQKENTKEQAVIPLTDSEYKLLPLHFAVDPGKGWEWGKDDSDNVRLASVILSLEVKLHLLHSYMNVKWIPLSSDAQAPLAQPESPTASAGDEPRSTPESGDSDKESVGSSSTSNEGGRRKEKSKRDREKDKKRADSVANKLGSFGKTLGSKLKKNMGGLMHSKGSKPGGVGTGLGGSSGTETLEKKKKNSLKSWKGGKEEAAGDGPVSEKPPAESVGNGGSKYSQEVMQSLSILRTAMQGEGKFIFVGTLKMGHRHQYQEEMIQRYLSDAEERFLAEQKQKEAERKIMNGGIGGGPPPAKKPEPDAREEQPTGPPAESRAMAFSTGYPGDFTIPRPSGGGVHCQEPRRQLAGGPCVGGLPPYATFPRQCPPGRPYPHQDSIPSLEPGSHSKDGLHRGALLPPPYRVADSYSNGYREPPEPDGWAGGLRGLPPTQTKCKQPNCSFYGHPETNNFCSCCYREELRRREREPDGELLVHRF
In short: as §1

[3] = target: PRPF8 (UniProt Q6P2Q9)
In short: as §1

[4] = target: T3, PSMD7 (UniProt P51665)
T3 sequence (whole entry): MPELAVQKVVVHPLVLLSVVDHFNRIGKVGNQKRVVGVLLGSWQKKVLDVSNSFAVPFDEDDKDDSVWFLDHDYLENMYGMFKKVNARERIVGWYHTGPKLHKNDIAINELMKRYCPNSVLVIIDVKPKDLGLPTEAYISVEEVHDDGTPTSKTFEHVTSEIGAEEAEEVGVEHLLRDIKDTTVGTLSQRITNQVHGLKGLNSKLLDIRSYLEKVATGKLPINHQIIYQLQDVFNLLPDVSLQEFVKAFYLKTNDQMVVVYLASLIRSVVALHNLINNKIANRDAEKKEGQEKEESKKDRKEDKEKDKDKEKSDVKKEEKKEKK
In short: as §1

[5] = target: UCHL1 (UniProt P09936)
In short: as §1

[6] = target: T4, UCHL3 (UniProt P15374)
T4 sequence (whole entry): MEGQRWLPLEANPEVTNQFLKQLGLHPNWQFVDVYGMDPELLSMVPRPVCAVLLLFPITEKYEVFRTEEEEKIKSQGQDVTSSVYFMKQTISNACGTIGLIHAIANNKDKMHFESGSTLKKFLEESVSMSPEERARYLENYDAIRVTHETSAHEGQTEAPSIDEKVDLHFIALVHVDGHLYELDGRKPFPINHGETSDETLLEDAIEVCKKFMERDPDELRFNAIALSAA
In short: as §1

[7] = target: T5, UCHL5 (UniProt Q9Y5K5)
T5 sequence (whole entry): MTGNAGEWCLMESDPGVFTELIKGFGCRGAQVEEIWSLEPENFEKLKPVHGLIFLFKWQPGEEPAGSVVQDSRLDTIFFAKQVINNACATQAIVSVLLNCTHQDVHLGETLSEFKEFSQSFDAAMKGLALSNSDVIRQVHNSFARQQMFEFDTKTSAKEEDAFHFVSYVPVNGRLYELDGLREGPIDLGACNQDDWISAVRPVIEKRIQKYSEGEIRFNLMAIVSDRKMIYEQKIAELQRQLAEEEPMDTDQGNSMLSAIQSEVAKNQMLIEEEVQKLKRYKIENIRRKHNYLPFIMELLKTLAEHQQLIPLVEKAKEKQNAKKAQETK
In short: as §1

[8] = target: USP10 (UniProt Q14694)
In short: as §1

[9] = target: T6, USP15 (UniProt Q9Y4E8)
T6 sequence (whole entry): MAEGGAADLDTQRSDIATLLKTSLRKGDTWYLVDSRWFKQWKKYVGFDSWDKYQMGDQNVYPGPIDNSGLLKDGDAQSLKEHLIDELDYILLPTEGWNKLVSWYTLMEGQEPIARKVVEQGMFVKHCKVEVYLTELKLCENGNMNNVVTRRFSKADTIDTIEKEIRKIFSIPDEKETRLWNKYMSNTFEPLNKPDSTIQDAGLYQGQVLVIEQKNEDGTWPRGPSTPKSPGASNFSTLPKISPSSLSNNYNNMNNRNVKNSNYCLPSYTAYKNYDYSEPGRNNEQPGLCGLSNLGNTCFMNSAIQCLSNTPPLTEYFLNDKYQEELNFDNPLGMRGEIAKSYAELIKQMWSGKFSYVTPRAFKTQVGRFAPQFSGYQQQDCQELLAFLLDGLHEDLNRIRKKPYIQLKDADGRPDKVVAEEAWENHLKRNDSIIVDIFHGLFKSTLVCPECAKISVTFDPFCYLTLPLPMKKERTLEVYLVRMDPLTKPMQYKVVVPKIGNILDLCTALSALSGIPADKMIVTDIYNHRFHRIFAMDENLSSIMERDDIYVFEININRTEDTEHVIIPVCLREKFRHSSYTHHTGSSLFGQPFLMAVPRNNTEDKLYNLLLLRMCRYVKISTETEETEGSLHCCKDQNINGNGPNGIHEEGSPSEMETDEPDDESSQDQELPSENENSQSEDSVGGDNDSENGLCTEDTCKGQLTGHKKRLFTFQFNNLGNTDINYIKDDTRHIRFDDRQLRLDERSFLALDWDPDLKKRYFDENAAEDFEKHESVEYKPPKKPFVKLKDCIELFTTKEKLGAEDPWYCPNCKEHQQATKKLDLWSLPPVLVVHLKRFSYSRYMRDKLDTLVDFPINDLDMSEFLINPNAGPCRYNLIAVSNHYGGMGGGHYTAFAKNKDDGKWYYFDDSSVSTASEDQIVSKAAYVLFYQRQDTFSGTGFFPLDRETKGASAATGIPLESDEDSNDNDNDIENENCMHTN
In short: as §1

[10] = target: USP16 (UniProt Q9Y5T5)
In short: as §1

Measured: log2 ratio of Biotin-Ahx-Ub-VS probe labelling

Chain of UCHL1 (P09936 whole entry, looked up): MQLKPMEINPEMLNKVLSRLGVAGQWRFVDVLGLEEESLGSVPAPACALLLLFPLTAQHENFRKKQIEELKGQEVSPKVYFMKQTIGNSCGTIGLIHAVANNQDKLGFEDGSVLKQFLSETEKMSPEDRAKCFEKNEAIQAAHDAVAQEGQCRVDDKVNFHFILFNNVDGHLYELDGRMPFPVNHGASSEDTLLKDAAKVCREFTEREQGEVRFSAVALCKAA
Chain of USP10 (Q14694 whole entry): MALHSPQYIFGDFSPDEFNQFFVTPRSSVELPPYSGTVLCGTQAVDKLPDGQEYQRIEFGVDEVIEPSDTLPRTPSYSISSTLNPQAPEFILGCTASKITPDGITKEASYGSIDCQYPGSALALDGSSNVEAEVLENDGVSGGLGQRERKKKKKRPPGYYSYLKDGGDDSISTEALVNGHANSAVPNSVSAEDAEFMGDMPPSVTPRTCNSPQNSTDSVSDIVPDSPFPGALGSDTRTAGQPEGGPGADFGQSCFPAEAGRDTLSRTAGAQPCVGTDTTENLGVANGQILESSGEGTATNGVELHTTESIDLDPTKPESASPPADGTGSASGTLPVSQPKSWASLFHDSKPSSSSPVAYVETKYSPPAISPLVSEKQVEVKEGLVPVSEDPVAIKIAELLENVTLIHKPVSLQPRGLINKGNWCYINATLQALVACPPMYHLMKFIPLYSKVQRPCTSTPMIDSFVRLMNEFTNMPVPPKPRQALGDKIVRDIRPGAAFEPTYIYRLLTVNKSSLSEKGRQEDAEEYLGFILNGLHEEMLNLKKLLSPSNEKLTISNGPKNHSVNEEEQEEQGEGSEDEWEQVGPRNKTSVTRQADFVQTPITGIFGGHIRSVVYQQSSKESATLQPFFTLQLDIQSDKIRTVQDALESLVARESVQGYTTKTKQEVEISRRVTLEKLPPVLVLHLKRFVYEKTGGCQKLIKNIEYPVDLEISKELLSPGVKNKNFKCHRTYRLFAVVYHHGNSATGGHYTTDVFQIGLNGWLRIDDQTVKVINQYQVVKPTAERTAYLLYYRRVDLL
Chain of USP16 (Q9Y5T5 whole entry, looked up): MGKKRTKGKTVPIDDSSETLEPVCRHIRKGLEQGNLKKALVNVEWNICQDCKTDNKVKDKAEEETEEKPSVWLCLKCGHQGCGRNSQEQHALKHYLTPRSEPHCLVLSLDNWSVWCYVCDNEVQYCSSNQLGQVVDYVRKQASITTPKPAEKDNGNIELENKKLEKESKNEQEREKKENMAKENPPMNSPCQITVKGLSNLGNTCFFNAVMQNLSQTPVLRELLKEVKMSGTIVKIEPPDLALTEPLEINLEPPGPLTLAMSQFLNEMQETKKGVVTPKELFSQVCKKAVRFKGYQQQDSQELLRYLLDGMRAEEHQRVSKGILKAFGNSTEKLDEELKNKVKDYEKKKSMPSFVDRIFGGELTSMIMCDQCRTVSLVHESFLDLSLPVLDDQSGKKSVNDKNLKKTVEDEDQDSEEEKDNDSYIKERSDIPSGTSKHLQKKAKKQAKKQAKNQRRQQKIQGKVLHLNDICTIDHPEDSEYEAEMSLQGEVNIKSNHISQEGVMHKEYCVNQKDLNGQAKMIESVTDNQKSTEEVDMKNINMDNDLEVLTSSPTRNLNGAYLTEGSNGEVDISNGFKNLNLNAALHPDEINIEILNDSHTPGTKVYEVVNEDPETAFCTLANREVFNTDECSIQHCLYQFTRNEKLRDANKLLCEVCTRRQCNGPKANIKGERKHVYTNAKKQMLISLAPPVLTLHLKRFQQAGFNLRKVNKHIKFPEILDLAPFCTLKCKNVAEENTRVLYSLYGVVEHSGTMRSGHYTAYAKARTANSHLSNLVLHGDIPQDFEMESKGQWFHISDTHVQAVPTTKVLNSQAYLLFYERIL

O=C(CCl)N1CCc2nc[nH]c2C1c1ccc(Cl)cc1 (stereo not given)
inactive: [1] -0.263 | [3] -0.0118 | [4] -0.165 | [5] -0.466 | [6] 0.28 | [7] -0.221 | [8] -0.161 | [9] -0.182 | [10] -0.287
active: [2] -1.05
